Common to all, as to test: NCI-60 one-dose screen, 48 h (100 = growth as untreated, 0 = no growth, -100 = all killed)
What all share (settings): 10 µM unless noted

The test system of assay [1] is HCT-15 colon.
Assay [2] has as its system HT29 colon.
Assay [3] has as its system SNB-75 CNS.
Assay [4] relates to SNB-19 CNS.
Assay [5] has as its system U251 CNS.
The test system of assay [6] is PC-3 prostate.
Assay [7] deals with SK-MEL-5 melanoma.
For assay [8], the system named is UACC-62 melanoma.
For assay [9], the system named is LOX IMVI melanoma.
Assay [10] has as its system SK-MEL-28 melanoma.

This is part of a sample that, as a whole, favours compounds with a hit. Of some 83,000 tested, about 20% had one in any assay.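 Percent growth is the endpoint: 0 to 100 indicates growth inhibition (40 means 60% inhibition), 0 means no net growth, and negative values indicate cell death.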 Unmarked numbers belong to inactive results. Calls of active or inactive are those of the source. Rule for the calls: active = growth percent below 10; inactive = the rest.

We go through 23 compounds from PubChem BioAssay (NCI).

In the case of `C/C(=N/O)c1ccc(NC(=O)CSc2nnc(-c3ccc(-c4nc5ccc(Cl)cc5[nH]4)cc3)o2)cc1`, the growth in [1] was 78.1%; in assay [2], 31.4%; in assay [3] it was -27.5% (active); in [4] it was -86.7% (active); in assay [5], -95.8% (active); in assay [6], -22.4% (active). In addition, the growth is -60.4% (active) in assay [7], -86.6% (active) in [8], -100% (active) in assay [9] and -100% (active) in assay [10].

As to `Oc1ccc(Cl)c(Nc2nc(SCCN3CCOCC3)nc3c2cnn3CC(Cl)c2ccc(Br)cc2)c1` (stereo not given), the growth in [1] was 8.41% (active); in assay [2] it was 6.18% (active); in [3], 11.5%; in assay [4], 37.8%; in [5], 23.9%; in [6], 14.5%. For the same compound, the growth in [7] is 16.6%; in assay [8], 39.9%; in [9] it was -59.3% (active); in assay [10] it was 32%.

Consider `NS(=O)(=O)c1ccc(Nc2nc(SCC(=O)c3ccc(F)cc3)nc3ccccc23)cc1`, for which the growth was 24.9% in assay [1]; 63.3% in assay [2]; 43.5% in [3]; 54.8% in assay [4]; 47.2% in assay [5]; 43.1% in [6]. Also, the growth in assay [7] was 18.6%; in assay [8], 26.4%; in assay [9] it was 20.7%; in assay [10] it was 55.6%.

On to `O=C(Nc1ccc(S(=O)(=O)N2CCCCC2)cc1)C(Cl)Cl`, for which the growth in assay [1] is 103%; in [2], 109%; in [3], 103%; in assay [4] it was 93.7%; in assay [5], 98%; in assay [6], 107%. Besides, the growth in assay [7] was 105%; in assay [8], 106%; in [9], 100%; in assay [10] it was 130%.

As to `NNc1ncnc2sc3c(c12)CCN(Cc1ccccc1)C3`, the growth in assay [1] was 32.9%; in assay [2], 20.7%; in assay [3] it was 80.7%; in [4] it was 69.4%; in assay [5], 51.4%; in assay [6] it was 59.5%. The growth is 48% in assay [7], 53.1% in assay [8], 39.7% in assay [9] and 73% in [10].

For `O=C(Nc1ccc(F)cc1)Nc1nc2ccc([N+](=O)[O-])cc2s1`, the growth in assay [1] was 6.88% (active); in assay [2] it was 4.5% (active); in [3] it was -16.6% (active); in [4] it was 15.1%; in assay [5], 6.53% (active); in [6] it was 18.4%. Also, the growth in assay [7] was -84% (active); in assay [8], -5.55% (active); in [9] it was 12.5%; in assay [10] it was 7.31% (active).

Regarding `Cc1ccc(C(=O)Nc2cc(-c3ccccc3)cc(C(F)(F)F)c2)cc1C#Cc1cnc2cccnn12`, the growth is 57.7% in [1]; 34.8% in assay [2]; 112% in assay [3]; 92.3% in assay [4]; 74.9% in assay [5]; 65.8% in assay [6]. For the same compound, the growth in [7] is 26%; in [8], 46.1%; in assay [9], 39.4%; in [10], 52.9%.

Take `CCN1C(=O)N(CC)C2NNC(Sc3c(C(=O)O)c4ccccc4n(CC(C)C)c3=O)=NC21` (stereo not given): the growth is 7.04% (active) in assay [1]; -8.58% (active) in [2]; 34.4% in assay [3]; 17% in [4]; 10.7% in assay [5]; 29.9% in assay [6]. Further, the growth in [7] is 2.31% (active); in assay [8], 14.7%; in [9], 16.5%; in assay [10] it was 54.4%.

As for `O=C1Nc2ccc(F)cc2/C1=C/C(=O)c1cc2ccccc2oc1=O`, the growth in assay [1] is 62.7%; in assay [2] it was 115%; in [3] it was 91.1%; in assay [4], 100%; in assay [5] it was 104%; in assay [6] it was 93.7%. The growth in assay [7] was 102%; in assay [8] it was 82.2%; in [9], 80.4%; in [10] it was 117%.

On to `S=C(NCCc1ccccc1)Nc1ccc(OCc2nc3ccc(Cl)cc3[nH]2)cc1`, for which the growth in [1] is 4.3% (active); in assay [2], 32.2%; in [3] it was 33.4%; in [4] it was 46.7%; in assay [5], 16%; in assay [6], 39.8%. Also, the growth is 40.8% in assay [7], 34.5% in [8], -46.3% (active) in [9] and 48% in [10].

Take `Nc1nnc(-c2cncc(Br)c2)c(-c2c[nH]c3ccc(Cl)cc23)n1`: the growth in [1] was 55.4%; in [2], 106%; in assay [3], 57.2%; in [4] it was 73.1%; in assay [5], 83.9%; in assay [6] it was 90.5%. Also, the growth is 70.4% in [7], 73.7% in assay [8], 77.3% in assay [9] and 91.2% in assay [10].

As for `C#CCCCNCCNc1ccnc2cc(Cl)ccc12`, the growth in assay [1] was 43.5%; in assay [2] it was 25.7%; in assay [3], 100%; in assay [4] it was 101%; in assay [5], 84.3%; in assay [6], 73.1%. Also, the growth was 45.9% in [7], 73.5% in assay [8], 40.1% in [9] and 79% in assay [10].

For the compound `C#CCN(C)CCCOc1ccc(N(C)C(=O)c2cc(C(C)C)c(O)cc2O)cc1Cl`, the growth is 4.84% (active) in assay [1]; 9.18% (active) in assay [2]; 26.2% in assay [3]; 22.1% in assay [4]; 11.4% in [5]; 20% in assay [6]. The growth in assay [7] is -94.4% (active); in [8], -17.6% (active); in [9], -89.2% (active); in assay [10], 15.9%.

For `CCOc1ccccc1[C@H]1C(C(=O)c2ccc(Cl)cc2)C2(N[C@@H]1c1ccccc1)C(=O)Nc1ccccc12` (stereo not given in full), the growth is 7.49% (active) in assay [1]; -0.161% (active) in [2]; 46.9% in [3]; 27% in assay [4]; 29.9% in [5]; 7.19% (active) in [6]. For the same compound, the growth was -90.7% (active) in [7], -4.32% (active) in [8], -48.1% (active) in [9] and 40.8% in assay [10].

In the case of `CC[C@@]12CC(C(=O)OC)=C3Nc4cc5c(cc4[C@@]34CCN(C[C@H]3O[C@H]31)[C@@H]24)[C@@H]1[C@H](O5)[C@@H](O)[C@@]2(CC)CC(C(=O)OC)=C3Nc4cc(O)ccc4[C@@]34CCN1[C@@H]24`, the growth in assay [1] is -51.6% (active); in assay [2], -14% (active); in assay [3], -34.4% (active); in assay [4], -43.8% (active); in [5], -57.5% (active); in assay [6], 15.9%. Besides, the growth in [7] was -90.2% (active); in assay [8], -57.8% (active); in assay [9], -84.4% (active); in assay [10], -47.3% (active).

In the case of `Cc1ccc(-c2cc(-c3ccccc3)[nH]c(=O)c2C#N)cc1`, the growth in assay [1] was 71%; in [2] it was 114%; in assay [3] it was 99.4%; in [4], 84.3%; in [5], 90.8%; in assay [6], 83.7%. Further, the growth in assay [7] is 90%; in assay [8] it was 84.6%; in assay [9] it was 83%; in assay [10], 109%.

For the compound `CC1=C(C(=O)Nc2ccccc2)C(c2ccc3ccccc3c2)n2c(nc3ccccc32)N1` (stereo not given), the growth is 40.5% in [1]; 69% in [2]; -11.1% (active) in assay [3]; 79.4% in [4]; 28.6% in assay [5]; 21.7% in assay [6]. The growth in assay [7] is 87.3%; in assay [8] it was 75%; in assay [9], 9.5% (active); in assay [10] it was 63.2%.

As to `COc1ccc(S(=O)(=O)Nc2ccc(-c3ccc4c(c3)NC(=O)/C4=C\c3ccc[nH]3)cc2)cc1OC`, the growth in assay [1] was 41.4%; in [2], 8.82% (active); in assay [3] it was 13.9%; in assay [4] it was 3.61% (active); in assay [5], -58.5% (active); in assay [6], 44.5%. The growth is 20.3% in assay [7], -45.9% (active) in assay [8], -30.1% (active) in assay [9] and -90.6% (active) in assay [10].

As for `COc1cc(NC(=O)CSc2nnc(-c3ccc(-c4nc5ccc(Cl)cc5[nH]4)cc3)o2)cc(OC)c1OC`, the growth in assay [1] is 25.6%; in [2] it was 51.3%; in assay [3], 36.8%; in [4], 49.3%; in [5], 32.8%; in [6] it was 52.3%. In addition, the growth was 5.22% (active) in assay [7], 28.4% in assay [8], 32.2% in assay [9] and 49.1% in assay [10].

Consider `C=CC(=O)Nc1ccc(C(=O)/C=C/c2ccc(N(C)C)cc2)c(O)c1`, for which the growth in assay [1] is -17.2% (active); in assay [2], -37.7% (active); in assay [3], 28.1%; in assay [4] it was 28.2%; in [5], -56.4% (active); in [6] it was 34.4%. Moreover, the growth was 2.1% (active) in assay [7], -25.3% (active) in assay [8], -60.3% (active) in assay [9] and -6.18% (active) in [10].

Consider `Nc1cc2ccccc2c(=O)n1NC(=O)c1ccccc1`, for which the growth is 93.8% in [1]; 113% in [2]; 80.3% in assay [3]; 93.7% in [4]; 106% in assay [5]; 91.7% in assay [6]. Also, the growth in [7] is 96%; in assay [8], 76.5%; in [9], 88%; in assay [10], 98.8%.

Regarding `Cc1ccc(C(C(=O)NC2CCCCC2)N(Cc2ccccc2Cl)C(=O)c2ccc(CN3CCOCC3)o2)o1` (stereo not given), the growth in assay [1] was 98.3%; in assay [2], 95.4%; in assay [3] it was 80.2%; in [4], 85.6%; in [5] it was 103%; in [6], 78.5%. Further, the growth is 83.4% in assay [7], 66.2% in assay [8], 87% in assay [9] and 114% in assay [10].

Turning to `COc1ccc2[nH]c(O)c(N=Nc3nc(-c4ccc(Br)cc4)cs3)c2c1`, the growth was 2.5% (active) in assay [1]; 12.8% in [2]; -41.4% (active) in assay [3]; 36.4% in assay [4]; -39.5% (active) in assay [5]; 21% in [6]. For the same compound, the growth in [7] is 35.1%; in assay [8] it was 18.7%; in assay [9] it was 4.53% (active); in [10], 15.4%.
